Source: PubChem
Pol eta inh: blocks human DNA polymerase eta activity | Q9Y253 | recombinant Pol eta, fluorescent DNA replication assay | Potency, µM (highest dose often 114 µM), hits mostly inhibitors | 390,000 tested, 1.2% active | AID 588591
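Pol eta (10 nM) was preincubated with compounds for 15 min at room temperature, after which fluorescent replication substrate (50 nM final) was added to start the reaction. Fluorescence was read kinetically at 0 and 10 min.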
FEN1 inh: human FEN1 inhibition | Potency, µM (titrated, usually from 114 µM), usual class: inhibitors | Recombinant FEN1 flap cleavage, fluorescence, 15 min | 390,000 tested, 0.35% active | P39748; note: nearly all actives have a fitted effect of over 65% in size
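FEN1 at 10 nM preincubated with compounds 15 min at room temperature, then flap DNA substrate added at 50 nM final. Signal read at 0 and 15 min; concentration-response fitted with four-parameter Hill equation.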
Pol iota inh: blocks human DNA polymerase iota activity; Pol iota fluorescent replication assay, 10 min; Potency, µM (top dose mostly 115 µM), most hits filed as inhibitors; 390,000 tested, 1% active; AID 588590
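Pol iota at 10 nM preincubated 15 min with compounds at room temperature; reaction started with fluorescent substrate, 50 nM final. Fluorescence read kinetically at 0 and 10 min; buffer-only wells as negative control.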
PI5P4Ka inh: inhibitors of human PI5P4K alpha | 330,000 tested, 1.2% active | P48426 | AID 652105 | PI5P4Kalpha enzyme, ADP-Glo luminescence, 60 min; active compounds read low | max response, %; active = max response of -50% or lower; inconclusive = between -30% and -50%; inactive = -30% or higher; note: value at the top dose of about 77 µM
Target sequence (P48426 whole entry, looked up): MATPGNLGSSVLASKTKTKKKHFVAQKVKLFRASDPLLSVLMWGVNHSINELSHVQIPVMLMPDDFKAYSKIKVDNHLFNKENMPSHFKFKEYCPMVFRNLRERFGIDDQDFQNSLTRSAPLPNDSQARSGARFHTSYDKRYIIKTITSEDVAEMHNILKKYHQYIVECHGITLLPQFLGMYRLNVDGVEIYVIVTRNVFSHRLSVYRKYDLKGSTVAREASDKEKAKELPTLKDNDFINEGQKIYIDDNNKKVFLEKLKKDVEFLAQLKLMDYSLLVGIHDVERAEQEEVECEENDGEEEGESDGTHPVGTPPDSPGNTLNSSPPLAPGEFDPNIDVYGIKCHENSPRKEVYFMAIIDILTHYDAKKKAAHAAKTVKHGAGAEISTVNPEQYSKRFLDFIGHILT
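Human PI5P4Kalpha with substrate in 0.038 M HEPES pH 7.4, 0.28 mM EGTA, 0.1% CHAPS, 5% DMSO; reaction started with 5 microM ATP (final), 60 min at room temperature. ADP formed read by ADP-Glo luminescence.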
POLB inh: inhibitors of human DNA polymerase beta; AID 485314; 340,000 tested, 1.3% active; Pol beta primer extension/strand displacement, fluorescence kinetic; Potency, µM (top dose mostly 114 µM), most hits filed as inhibitors
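Pol beta (10 nM) was preincubated with compound for 15 min at room temperature. The reaction was then started with 50 nM substrate and read immediately and after a further 10 min at room temperature.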
Pol kappa inh: blocks human DNA polymerase kappa activity; Q9UBT6; purified Pol kappa, fluorescent DNA synthesis assay, 10 min; Potency, µM (doses to about 107 µM), hits mostly inhibitors; 400,000 tested, 0.53% active
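Kinetic fluorescence readout at 0 and 10 min followed reaction start with substrate at 50 nM final. Beforehand, enzyme (10 nM Pol kappa) stood 15 min with compound at room temperature; buffer-only wells were negative controls.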
Numbers stand for hits; - = inactive; ? = inconclusive; . = not tested or not shown; [ ] = another dose, or the depositor's remark. In the library only some 2.8% were active in any assay of this set; here they are far more common. Unless noted, calls come from the whole dose curve; as a rule, active = well fitted curve in the direction sought with a large enough effect; inconclusive = small, poorly fitted or top-dose-only effect, or another doubt; inactive = no such curve, though single readings can be large; an effect the other way counts as inactive or inconclusive.

SMILES | Pol eta inh | FEN1 inh | Pol iota inh | PI5P4Ka inh | POLB inh | Pol kappa inh
COC(=O)c1ccc(C2Nc3ccc(/C(C)=N/NC(=O)C(OC)c4ccccc4)cc3C3C=CCC32)cc1 (stereo unspecified) | - | - | - | -66 | - | -
S=c1nc(-c2cccc(Cl)c2)[nH][nH]1 | - | - | - | - | - | -
O=c1[nH]c(/C=C/c2ccccc2)c([N+](=O)[O-])c(=O)[nH]1 | ? | - | ? | -76 | ? | -
C1=CC2c3ccccc3NC(c3ccncc3)C2C1 (stereo unspecified) | ? | - | ? | -57 | - | -
Cc1cccc(C)c1NC(=O)C1(C)CN(S(C)(=O)=O)CC(=O)N1CCc1ccccc1F (stereo unspecified) | . | . | . | - | . | .
O=C(CSc1nc2ccccc2o1)N/N=C/c1ccccc1 | - | - | - | - | - | -
Cc1ccc(-n2c(SCc3cc(=O)n4ccsc4n3)nnc2-c2cccnc2)c(C)c1 | - | - | ? | . | 17.8µM | -
CCOc1ccc(NC(=O)CN(C)S(=O)(=O)c2ccc(-c3ccc(=O)[nH]n3)s2)cc1 | 39.8µM | ? | ? | - | 31.6µM | 89.1µM
O=C(c1ccc2c3n(nc2c1)-c1ccccc1CO3)N1CCOCC1 | - | - | - | ? | - | -
O=C(CNC(=O)c1ccc(-c2ccccc2)cc1)OCc1ccc(Br)cc1 | 22µM | - | - | - | - | -
C(=C\c1ccco1)/C=N/n1cnnc1 | - | - | 40µM | - | - | ?
S=c1nc(-c2cc(Cl)ccc2Cl)[nH][nH]1 | - | - | ? | -64 | - | -
CCCn1c(SCc2cc(=O)oc3ccc4ccccc4c23)n[nH]c1=O | - | - | - | - | - | -
COc1ccc(-c2nnc(SCC#CCO)o2)cc1OC | - | - | - | -56 | - | -
O=C(O)c1cnn2c1C(=O)N(Cc1cccs1)CC2 | 31.6µM | - | - | - | 20µM | -
O=C(O)COc1cccc(/C=C2/SC(=S)N(Cc3ccccc3)C2=O)c1 | 79µM | - | ? | - | ? | -
COc1cccc(-c2cnc3c(NC=O)cc(-c4cc(OC)c(OC)c(OC)c4)cn23)c1 | . | . | . | - | . | .
COc1ccc(S(=O)(=O)N(CC(=O)Nc2cccc(C)c2)c2ccc(C)cc2)cc1OC | - | - | - | . | - | -
Cc1ccc(NC(=O)C(=Cc2ccc(C(=O)O)cc2)C(=O)Nc2ccc(C)cc2C)c(C)c1 | 79µM | - | 13µM | - | - | -
Cc1oc(-c2ccc(C(=O)Nc3cccc(C(F)(F)F)c3)cc2)nc1CSc1ccccc1 | - | - | - | . | - | -
O=C1[C@H](Cc2ccccc2)NC/C=C\C[C@@H](c2ccc(Cl)cc2)N1Cc1ccccc1 | . | - | - | . | . | -
O=C1NC(=Nc2cccc(O)c2)S/C1=C\c1cccnc1 | - | - | - | -60 | - | -
CS(=O)(=O)c1cccc(C(=O)OCC(=O)Nc2ccc3c(c2)OCO3)c1 | - | - | - | - | . | -
O=C(NCc1ccccc1F)c1sc2ncccc2c1-n1cccc1 | - | - | - | . | - | -
COc1ccc(NC(=O)c2c(NCc3ccc(OC)c(OC)c3OC)sc3c2CCC3)c(OC)c1 | - | - | - | . | - | -
SMILES | Pol eta inh | FEN1 inh | Pol iota inh | PI5P4Ka inh | POLB inh | Pol kappa inh
Brc1cc2c(cc1C1Nc3ccccc3C3C=CCC31)OCO2 (stereo unspecified) | ? | - | - | - | ? | -
CCc1cccc(NC(=O)CC2Oc3ccc(C)cc3NC2=O)c1 (stereo unspecified) | - | - | - | . | - | -
COc1ccc2cc3cc(C(=O)NCc4cccs4)oc3nc2c1 | ? | ? | ? | - | 22.4µM | -
O=C(O)c1ccc(C2Nc3ccccc3-c3nnc(SCc4ccc(Cl)cc4)nc3O2)cc1 (stereo unspecified) | - | - | ? | . | 25µM | ?
[O-]c1c[n+](-c2ccccc2)no1 | - | - | - | - | - | -
COc1ccc2c(CC(=O)OCC(=O)Nc3ccc(C)cc3)coc2c1 | 20µM | - | ? | - | . | ?
CC1(C#CC[N+]2(C)CCCCC2)CCC2C(O1)c1ccccc1OC2(C)C (stereo unspecified) | - | - | 40µM | - | - | -
CCCCn1c(=S)[nH]c2c(=O)n(C)c(=O)n(C)c21 | - | . | . | -73 | . | .
O=C(O)c1ccc(N/N=C/c2ccc(-c3ccc(Br)cc3)o2)cc1 | - | - | ? | - | ? | -
CCN(c1ccc(OC)cc1)S(=O)(=O)c1ccc2c(c1)CCN2C(=O)CCC(=O)O | - | - | - | . | - | -
COc1ccc(S(=O)(=O)Nc2ccc(O)c3ccccc23)cc1 | - | ? | 20µM | - | - | -
O=C1NC(=Nc2cccc(O)c2)S/C1=C\c1cccc([N+](=O)[O-])c1 | ? | - | - | -70 | - | -
O=C(CSc1nc(=O)[nH]c2c1CCCC2)Nc1cc(C(F)(F)F)cc(C(F)(F)F)c1 | - | - | - | - | . | -
CCc1ccc(Nc2n[n+](-c3ccccc3)c(-c3ccc(N(CC)CC)cc3)s2)cc1 | - | - | ? | -59 | - | -
CCOc1cc(C(=O)N2CC(=O)Nc3ccc(F)cc3C2c2ccccc2)cc(OCC)c1OCC (stereo unspecified) | - | - | - | . | - | -
Cc1c(C(=O)N2CCNCC2)oc2ccccc12 | - | - | - | - | - | -
CCOC(=O)c1sc(NC(=O)C2CCCO2)c(C(=O)OCC)c1C (stereo unspecified) | . | . | . | . | 14.1µM | .
COc1ccc(NC(=O)C2CCCN2S(=O)(=O)c2ccc3nc(-c4ccccc4)[nH]c3c2)cc1 (stereo unspecified) | - | - | - | . | - | -
COC1=CC(=O)C(C2CC(=O)c3c(O)cc(O)cc3O2)=CC1=O (stereo unspecified) | ? | 50µM | ? | ? | . | 32µM
Cc1cc(N=Nc2ccc(C)c(N=Nc3cc(C)c(N)cc3N)c2)c(N)cc1N | - | 22µM | ? | - | ? | 50µM
COCCCNC(=O)C1CC(=O)N(CCc2ccc(OC)c(OC)c2)C1 (stereo unspecified) | 31.6µM | - | - | - | - | -
COc1ccccc1OCC(=O)N/N=C(\C)c1ccc2ccccc2c1 | - | . | . | -68 | . | .
CC(=O)Nc1cccc(-c2cc(NC=O)c3ncc(-c4ccc(C(C)=O)cc4)n3c2)c1 | . | . | . | -51.4 | . | .
O=C(O)Cc1c[nH]c2ccccc12 | - | - | - | - | . | -
O=C(CCCCn1cnc2c(=S)nc[nH]c21)Nc1ccc(C(=O)O)c(O)c1 | ? | - | ? | -68 | . | -
O=C(Nc1c2c(nn1-c1ccccc1)CS(=O)C2)c1ccc(Br)o1 (stereo unspecified) | - | - | - | - | - | -
c1ccc(SC23CCCCN(CCC2)[C@]32CO2)cc1 (stereo partly specified) | . | . | . | - | . | .
CCOC1=C2[C@H](c3ccccc3Cl)N(S(=O)(=O)c3ccc(C)cc3)C[C@H]2C(C#N)(C#N)C(C#N)(C#N)C1 | . | . | . | -62.3 | . | .
